The panel holds about 83,000 compounds, 20% with a hit somewhere; the sample as a whole holds those more often.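 Treatment: one concentration, 48 hours, 96-well format. Scoring: percent growth, with anything below 10 considered active.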 Calls of active or inactive are those of the source.
Experiments:
Assay in all cases: NCI-60 one-dose screen, 48 h (100 = growth as untreated, 0 = no growth, -100 = all killed)
Conditions in all cases: 10 µM unless noted
T-47D breast = system: T-47D breast
BT-549 breast = system: BT-549 breast
MDA-MB-435 melanoma = system: MDA-MB-435 melanoma
SW-620 colon = system: SW-620 colon
MCF7 breast = system: MCF7 breast
HCT-116 colon = system: HCT-116 colon
HCC-2998 colon = system: HCC-2998 colon
KM12 colon = system: KM12 colon

Measured: growth

COc1ccc(Cn2cc3c(c2-c2ccc(OC)cc2)CCc2cnoc2-3)cc1
active: MDA-MB-435 melanoma -29.7% | MCF7 breast 4.23% | HCT-116 colon 4.82% | HCC-2998 colon -30.2% | KM12 colon 5.5%
inactive: T-47D breast 38.7% | BT-549 breast 30.3% | SW-620 colon 22.6%

Cn1c2ccccc2c2ccccc21
inactive: T-47D breast 90% | BT-549 breast 106% | MDA-MB-435 melanoma 103% | SW-620 colon 106% | MCF7 breast 106% | HCT-116 colon 107% | HCC-2998 colon 110% | KM12 colon 101%

O=CN/N=C/c1ccc(Cl)c([N+](=O)[O-])c1
inactive: T-47D breast 25.3% | BT-549 breast 42.6% | MDA-MB-435 melanoma 18.9% | SW-620 colon 17.6% | HCT-116 colon 16.2% | HCC-2998 colon 27.2%
active: MCF7 breast 6.05% | KM12 colon 7.24%

CCCCCCCCCCCCOC(=N)N(C)C
inactive: T-47D breast 89.9% | BT-549 breast 96.7% | MDA-MB-435 melanoma 97.4% | SW-620 colon 98.8% | MCF7 breast 94.1% | HCT-116 colon 87.6% | HCC-2998 colon 101% | KM12 colon 101%

COCn1c(C(=O)OC)cc2oc(/C=C3/SC(=S)N(N)C3=O)cc21
inactive: T-47D breast 94.4% | BT-549 breast 80.8% | MDA-MB-435 melanoma 94.9% | SW-620 colon 97.6% | MCF7 breast 97% | HCT-116 colon 93.8% | HCC-2998 colon 102% | KM12 colon 92.3%

CN1NC(c2ccccc2)NN(C)C1=O
inactive: T-47D breast 95.7% | BT-549 breast 109% | MDA-MB-435 melanoma 102% | SW-620 colon 91.1% | MCF7 breast 96.3% | HCT-116 colon 101% | HCC-2998 colon 103% | KM12 colon 118%

COC(=O)c1cc(Nc2ccc(O)c3c2C(=O)c2c([N+](=O)[O-])ccc(O)c2C3=O)cc(C(=O)OC)c1
inactive: T-47D breast 68.9% | BT-549 breast 44.7% | SW-620 colon 13.1% | MCF7 breast 33.3% | HCT-116 colon 36.1% | HCC-2998 colon 36.3% | KM12 colon 88.7%
active: MDA-MB-435 melanoma -84.4%

CCn1cnc(C[C@H](NC(=O)[C@@H](NC(=O)Nc2cc(C(F)(F)F)cc(C(F)(F)F)c2)C(C)C)C(=O)OC)c1
active: T-47D breast -77.8% [100 µM] | BT-549 breast -97.6% [100 µM] | MDA-MB-435 melanoma -87.1% [100 µM] | SW-620 colon -44.1% [100 µM] | MCF7 breast -55.7% [100 µM] | HCT-116 colon -88.1% [100 µM] | HCC-2998 colon -86.3% [100 µM] | KM12 colon -81.9% [100 µM]

O=C(CCC(=O)N(CCO)CCO)N(CCO)CCO
inactive: T-47D breast 98.5% | BT-549 breast 93.5% | MDA-MB-435 melanoma 109% | SW-620 colon 106% | MCF7 breast 94.6% | HCT-116 colon 95.7% | HCC-2998 colon 110% | KM12 colon 99.8%

Cn1c2c(cc(S(=O)(=O)c3ccccc3)c1=O)CCc1c-2cnn1-c1ccc(Cl)cc1
active: T-47D breast -24.2% | BT-549 breast -13.8% | MCF7 breast -27.7%
inactive: MDA-MB-435 melanoma 16.2% | SW-620 colon 56.7% | HCT-116 colon 53% | HCC-2998 colon 74.3% | KM12 colon 92.2%

COc1cc2c(cc1OC)C(Cc1cc(OC)c(OC)cc1[N+](=O)[O-])=NCC2
inactive: T-47D breast 78.5% | BT-549 breast 56.6% | MDA-MB-435 melanoma 90.9% | SW-620 colon 82% | MCF7 breast 94% | HCT-116 colon 62.2% | HCC-2998 colon 89.5% | KM12 colon 88%

CCOC(=O)C1=C(C(F)(F)F)NC(=S)NC1CN1C(=O)c2ccccc2C1=O (centres undefined)
inactive: T-47D breast 107% | BT-549 breast 118% | MDA-MB-435 melanoma 118% | SW-620 colon 93.1% | MCF7 breast 88.4% | HCT-116 colon 103% | HCC-2998 colon 63.3% | KM12 colon 111%

NC(N)=Nc1ccc(/C=C2\C=Cc3ccccc32)cc1
inactive: T-47D breast 50.6% | BT-549 breast 81.5% | MDA-MB-435 melanoma 21.6% | SW-620 colon 33.5% | MCF7 breast 25% | HCT-116 colon 47.5% | HCC-2998 colon 62.6% | KM12 colon 15.2%

CCOC(=O)c1c(C)oc2ncnc(Nc3ccc(NC(=O)Nc4cccc(Cl)c4)cc3)c12
active: T-47D breast 1.99%
inactive: BT-549 breast 61.6% | MDA-MB-435 melanoma 65.8% | SW-620 colon 88.7% | MCF7 breast 43.3% | HCT-116 colon 50.8% | HCC-2998 colon 105% | KM12 colon 61%

CCCCCCCCCC[N+](C)(C)C
active: KM12 colon -51.2%
inactive: T-47D breast 27.3% | BT-549 breast 46.7% | MDA-MB-435 melanoma 32.6% | SW-620 colon 19% | MCF7 breast 31.1% | HCT-116 colon 21.8% | HCC-2998 colon 22%

COc1ccc(-c2nc(SCC(C)C)nc(Nc3ccc(C)cc3)c2C#N)cc1
inactive: T-47D breast 32.4% | BT-549 breast 85.8% | MDA-MB-435 melanoma 86.7% | SW-620 colon 54.4% | MCF7 breast 70.3% | HCT-116 colon 33.5% | HCC-2998 colon 92.5% | KM12 colon 80.8%

COc1ccc(OC)c(Cn2cc3c(c2)-c2oncc2CC3)c1
active: MDA-MB-435 melanoma -40.1% | MCF7 breast 8.44%
inactive: T-47D breast 36.1% | BT-549 breast 33.3% | SW-620 colon 22.4% | HCT-116 colon 16.8% | HCC-2998 colon 66.6% | KM12 colon 28.9%

O=C(/C=C/c1ccc(Cl)cc1)c1ccc(Cl)cc1
inactive: T-47D breast 114% | BT-549 breast 101% | MDA-MB-435 melanoma 80.3% | SW-620 colon 88.8% | MCF7 breast 16.9% | HCT-116 colon 69.8% | HCC-2998 colon 92.7% | KM12 colon 83.3%

O=C(Oc1ccccc1)c1ccccc1Cl
inactive: T-47D breast 100% | BT-549 breast 96.8% | MDA-MB-435 melanoma 103% | SW-620 colon 104% | MCF7 breast 102% | HCT-116 colon 102% | HCC-2998 colon 108% | KM12 colon 98.9%

CCCCCCNC(=O)Oc1ccc(/C(=C(/C)Cc2ccc(OC)cc2)c2ccc(OCCN3CCCCC3)cc2)cc1
inactive: T-47D breast 42% | BT-549 breast 92.5% | MDA-MB-435 melanoma 91.5% | SW-620 colon 84.6% | MCF7 breast 30.6% | HCT-116 colon 63.7% | HCC-2998 colon 94.9% | KM12 colon 85.6%

CCCCCCC(C(=O)OCC)(C(=O)OCC)C1CCCCCC1
inactive: T-47D breast 91.9% | BT-549 breast 104% | MDA-MB-435 melanoma 103% | SW-620 colon 99.1% | MCF7 breast 96.3% | HCT-116 colon 99% | HCC-2998 colon 100% | KM12 colon 105%

CC(=O)OC1CC2C3CCC4C[C@@H](NC(=O)C=C(C)C)CC[C@]4(C)C3CC[C@]2(C)[C@H]1C(C)N(C)C (some centres undefined)
inactive: BT-549 breast 22.5%
active: T-47D breast -22.3% | MDA-MB-435 melanoma -45.4% | SW-620 colon -72.5% | MCF7 breast 1.95% | HCT-116 colon -70.4% | HCC-2998 colon -51.9% | KM12 colon 1.6%

CC(C)OC(=O)Nn1cnc2ccccc21
inactive: T-47D breast 114% | BT-549 breast 116% | MDA-MB-435 melanoma 110% | SW-620 colon 111% | MCF7 breast 120% | HCT-116 colon 87.4% | HCC-2998 colon 105% | KM12 colon 114%

CCCCN(CCCC)CC(O)CN(CC)CC (centres undefined)
inactive: T-47D breast 97.6% | BT-549 breast 96.1% | MDA-MB-435 melanoma 92.2% | SW-620 colon 99.3% | MCF7 breast 96% | HCT-116 colon 97% | HCC-2998 colon 102% | KM12 colon 108%

O=C(O)c1occ(Cl)c1Cl
inactive: T-47D breast 103% | BT-549 breast 130% | MDA-MB-435 melanoma 98.5% | SW-620 colon 104% | MCF7 breast 111% | HCT-116 colon 116% | HCC-2998 colon 104% | KM12 colon 110%

CCC(C)(C)c1ccc(OCCCCCCN2CCNCC2)cc1
active: SW-620 colon -10.4% | MCF7 breast 4.81% | HCT-116 colon 6.39% | HCC-2998 colon -13.5%
inactive: T-47D breast 40% | BT-549 breast 89.1% | MDA-MB-435 melanoma 25.9% | KM12 colon 25.2%

CCCCCN1CCN(C(CC(=O)c2ccccc2)C(=O)c2ccccc2)CC1 (centres undefined)
inactive: T-47D breast 101% | BT-549 breast 96.2% | MDA-MB-435 melanoma 95.5% | MCF7 breast 89.6% | HCT-116 colon 77.4% | HCC-2998 colon 106% | KM12 colon 102%
active: SW-620 colon -100%

O=C(O)CC1Cc2ccccc2C1C(=O)O (centres undefined)
inactive: T-47D breast 101% | BT-549 breast 89.7% | MDA-MB-435 melanoma 108% | SW-620 colon 98.4% | MCF7 breast 105% | HCT-116 colon 93.5% | HCC-2998 colon 104% | KM12 colon 96.7%

CCOC(=O)CSSCC(=O)OCC
inactive: T-47D breast 94.4% | BT-549 breast 110% | MDA-MB-435 melanoma 99.4% | SW-620 colon 111% | MCF7 breast 95.2% | HCT-116 colon 108% | HCC-2998 colon 108% | KM12 colon 105%

Cc1ccc(CC(=O)O)c(C)c1
inactive: T-47D breast 97.1% | BT-549 breast 119% | MDA-MB-435 melanoma 108% | SW-620 colon 102% | MCF7 breast 95.7% | HCT-116 colon 107% | HCC-2998 colon 89.8% | KM12 colon 105%

Cc1ccc([C@@H]2C[C@H](O)Cc3ccccc3N2)s1
inactive: T-47D breast 99.1% | BT-549 breast 110% | MDA-MB-435 melanoma 103% | SW-620 colon 101% | MCF7 breast 107% | HCT-116 colon 116% | HCC-2998 colon 101% | KM12 colon 109%

c1ccc(-c2cn3ccnc3c(-c3ccc4ncn(C5CCCCC5)c4c3)n2)cc1
active: T-47D breast -11.1%
inactive: BT-549 breast 42.9% | MDA-MB-435 melanoma 71.3% | SW-620 colon 90.9% | MCF7 breast 62% | HCT-116 colon 40.5% | HCC-2998 colon 103% | KM12 colon 51%

COC1=C(OC)C(=O)c2ccccc2C1=O
inactive: T-47D breast 59.1% | BT-549 breast 101% | MDA-MB-435 melanoma 111% | SW-620 colon 97% | MCF7 breast 86.3% | HCT-116 colon 96.2% | HCC-2998 colon 94.5% | KM12 colon 105%

Reference: PubChem BioAssay (NCI)
